# Results: the supplement of paper PMC10646978
# ± gives the standard deviation.
# What was measured:
# Settings in all cases: modulator concentration 10 µM
# [1] = test system: RAW-Dual (murine macrophage reporter line); experiment: NF-kB reporter (SEAP) activity fold change vs agonist alone; higher = enhanced NF-kB activity
# Outline: (§1)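 Compound reached 10 μM final in each well by pin transfer, onto RAW-Dual murine macrophage reporter cells seeded at 50 000 per well in 384-well plates. After 1 hour at 37 °C, the cells were stimulated overnight with a PRR agonist. SEAP in the supernatant was read with QUANTI-Blue at 620 nm absorbance for NF-κB, and Lucia luciferase was read with QUANTI-Luc luminescence for IRF. Each signal was turned into fold change against the mean agonist-only control on the same plate, and two replicate plates were averaged with propagated errors.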
# [2] = test system: RAW-Dual (murine macrophage reporter line); experiment: IRF reporter (Lucia luciferase) activity fold change vs agonist alone; higher = enhanced IRF activity
# Outline: as §1
# [3] = test system: RAW-Dual (murine macrophage reporter line); experiment: viability score (confluency relative to resting cells, overnight) (fraction); higher = more viable, active = viable (0.7 or more)
# Outline: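 Confluency was the readout: RAW-Dual macrophages were imaged with IncuCyte after an overnight exposure to compound at 10 μM final. IncuCyte software produced two masks over all imaged wells. The viability score expresses confluency against resting cells, and both masks had to exceed 70% of resting cells for a compound to meet the cutoff.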
# [4] = agonist: CpG ODN 1826 0.5 ug/mL
SMILES,"NF-kB reporter [1, 4]",NF-kB reporter ([1]; agonist: LPS 0.1 ug/mL),NF-kB reporter ([1]; agonist: MPLA […]),IRF reporter ([2]; agonist: 3'3'-cGAMP 10 ug/mL),IRF reporter ([2]; agonist: LPS 0.1 ug/mL),IRF reporter ([2]; agonist: MPLA […]),viability score [3]
O=C(CCc1csc(NC(=O)c2ccco2)n1)Nc1ccc(Cl)cc1,0.9 ± 0.069,0.87 ± 0.071,0.973 ± 0.097,0.883 ± 0.045,1.44 ± 0.23,1.55 ± 0.43,0.974 (active)
O=S(=O)(Cc1ccccc1)Nc1ccccn1,0.951 ± 0.054,1.03 ± 0.084,0.893 ± 0.067,0.961 ± 0.032,1.49 ± 0.13,1.27 ± 0.15,1 (active)
CCOc1ccc(N2CCN(CC(=O)O)C2=O)cc1,1.15 ± 0.32,1.06 ± 0.11,1.02 ± 0.1,0.917 ± 0.063,0.968 ± 0.12,1.15 ± 0.21,0.997 (active)
Cc1ccc(=O)n(-c2ccccc2)c1,0.979 ± 0.079,0.981 ± 0.098,0.968 ± 0.038,0.979 ± 0.077,0.975 ± 0.13,0.976 ± 0.092,1 (active)
Cc1nc(-c2ccc(S(=O)(=O)N3C4CCC3CC(Oc3cccnc3)C4)cc2)co1 (centres undefined),1 ± 0.093,1.08 ± 0.086,0.94 ± 0.051,1.04 ± 0.077,1.14 ± 0.087,1 ± 0.092,1.01 (active)
Cc1ccc(-n2c(=O)c3c4c(sc3n3c(S)nnc23)CCCC4)cc1,0.968 ± 0.063,1.07 ± 0.069,0.923 ± 0.1,0.959 ± 0.035,1.41 ± 0.21,1.15 ± 0.1,0.993 (active)
CCN(CC)C(=O)N1CCN(C)CC1.O=C(O)CC(O)(CC(=O)O)C(=O)O,1.04 ± 0.19,0.975 ± 0.18,0.92 ± 0.065,0.895 ± 0.057,1.23 ± 0.23,1.16 ± 0.27,0.995 (active)
CC(=O)CCc1oc2ccc([N+](=O)[O-])cc2c1-c1ccc(C)o1,1.04 ± 0.12,0.837 ± 0.065,0.825 ± 0.084,0.817 ± 0.048,0.849 ± 0.12,0.713 ± 0.17,0.973 (active)
CN1CCN(C2=C(Cl)C(=O)N(c3cccc(Cl)c3)C2=O)CC1,1.09 ± 0.079,0.914 ± 0.099,1.01 ± 0.03,0.465 ± 0.022,0.972 ± 0.053,0.974 ± 0.096,0.993 (active)
COc1ccc(N2CC(NC(=O)Nc3cccc(Cl)c3C)CC2=O)cc1OC (centres undefined),0.89 ± 0.064,1 ± 0.085,1.01 ± 0.061,0.977 ± 0.074,1.1 ± 0.21,1.15 ± 0.45,0.973 (active)
O=c1ccc2cc(O)c(O)cc2o1,1.34 ± 0.34,0.878 ± 0.044,1.03 ± 0.16,0.736 ± 0.026,1.34 ± 0.2,1.2 ± 0.12,0.986 (active)
O=S1(=O)Nc2c(ccc3cccnc23)-c2ccccc21,0.603 ± 0.086,1.38 ± 0.1,2.34 ± 0.22,15 ± 0.57,0.755 ± 0.23,0.29 ± 0.079,0.671 (inactive)
O=C(Nc1ccc(S(=O)(=O)Nc2nccs2)cc1)c1c(F)cccc1F,0.984 ± 0.1,1.02 ± 0.058,0.922 ± 0.06,0.982 ± 0.026,1.52 ± 0.23,1.14 ± 0.1,1.01 (active)
O=C(CSc1ccc2nc(-c3ccccc3)cn2n1)Nc1ccc(Br)cc1,0.931 ± 0.2,0.957 ± 0.077,0.995 ± 0.15,0.624 ± 0.017,1.21 ± 0.25,1.31 ± 0.23,0.988 (active)
CN(C)CCOC(c1ccccc1)c1ccccc1.Cl,1.12 ± 0.16,1.11 ± 0.089,0.985 ± 0.11,0.791 ± 0.029,1.17 ± 0.1,1.03 ± 0.12,0.999 (active)
CCOc1ccc2c(c1)C(c1ccccc1C(F)(F)F)CC(=O)N2 (centres undefined),1.02 ± 0.17,1.05 ± 0.091,1.03 ± 0.1,1.09 ± 0.046,1.43 ± 0.33,1.57 ± 0.23,0.995 (active)
COc1ccccc1N1CCN(CC(O)COc2cccc3ccccc23)CC1 (centres undefined),0.878 ± 0.22,1.21 ± 0.2,0.711 ± 0.04,0.719 ± 0.026,1.6 ± 0.14,1.35 ± 0.13,0.967 (active)
Cc1cc(N2CCCC2)nc(Nc2ccc(NC(=O)CC(C)C)cc2)n1,0.131 ± 0.01,1.18 ± 0.087,1.31 ± 0.13,0.947 ± 0.04,1.3 ± 0.14,1.49 ± 0.2,0.939 (active)
COC(=O)C1=C(C)NC(C)=C(C(=O)OCCN(C)Cc2ccccc2)C1c1cccc([N+](=O)[O-])c1 (centres undefined),0.317 ± 0.079,0.753 ± 0.06,0.72 ± 0.05,0.324 ± 0.028,1.14 ± 0.24,1.15 ± 0.12,0.982 (active)
S=c1n(CN2CCOCC2)nc(-c2ccccc2Cl)n1-c1ccccc1,1.06 ± 0.059,0.985 ± 0.067,0.947 ± 0.074,0.944 ± 0.047,1.32 ± 0.18,1.16 ± 0.13,0.993 (active)
Cc1cc(OC2CN(C(=O)Cn3nnc4ccccc43)C2)cc(=O)n1C1CC1,1.14 ± 0.08,1.05 ± 0.11,1.02 ± 0.044,0.97 ± 0.044,0.99 ± 0.07,0.973 ± 0.15,0.997 (active)
Cc1ccc(COc2ccc3c(C)c(C)c(=O)oc3c2C)cc1,0.785 ± 0.067,0.84 ± 0.043,1 ± 0.098,0.761 ± 0.041,1.32 ± 0.1,1.53 ± 0.13,0.984 (active)
Cl.Cl.Cn1cc(CNCC2CCN(c3ncc(C(=O)NO)cn3)CC2)c2ccccc21,1.84 ± 0.11,1.72 ± 0.15,2.69 ± 0.12,0.067 ± 0.0071,0.396 ± 0.025,0.692 ± 0.054,0.0605 (inactive)
Cc1c(NC(=S)NC(=O)c2ccccc2[N+](=O)[O-])cccc1-c1nc2ccccc2o1,0.898 ± 0.074,1 ± 0.073,1.05 ± 0.11,0.649 ± 0.093,1.04 ± 0.15,1.07 ± 0.31,1 (active)
COC(=O)C1=CN(CC2CCCO2)C=C(C(=O)OC)C1c1ccc(Cl)cc1 (centres undefined),0.999 ± 0.19,0.992 ± 0.11,1.44 ± 0.54,0.94 ± 0.025,1.04 ± 0.13,1.07 ± 0.11,1 (active)
COCC(C)(CNS(=O)(=O)c1ccccc1Br)OC (centres undefined),0.978 ± 0.091,1.13 ± 0.091,0.933 ± 0.1,0.982 ± 0.049,1.07 ± 0.11,1.06 ± 0.18,0.993 (active)
Br.O=S(=O)(c1ccc(-c2csc(Nc3ccc(F)cc3)n2)cc1)N1CCOCC1,0.769 ± 0.068,0.989 ± 0.075,2.17 ± 0.15,0.768 ± 0.096,0.948 ± 0.054,1.55 ± 0.1,0.997 (active)
